# BoNT-F LC inh: blocks Botulinum neurotoxin F light chain protease | hit rate 0.22% among 360,000 | Multiplex microsphere protease cleavage assay, flow cytometry | inhibition, % at 10 µM; in the data active = inhibition above about 35%, passing the limit was not always enough; inconclusive = no clear call, values can overlap the other calls
# Bead autofluor: counter-screen for toxin protease inhibitors: compound fluorescence. compound autofluorescence counterscreen, microsphere flow cytometry; stronger effect = higher value. fluorescence intensity (concentration not given with the values). hit rate 3.1% among 360,000. AID 624483; in the data active = fluorescence intensity above about 16000; inconclusive = no clear call, values can overlap the other calls
# MazEF act: activators of E. coli MazEF toxin-antitoxin RNase | P0AE70 | FAM/BHQ RNA-DNA oligo cleavage fluorescence, 5 h | activation, % at 20 µM | hit rate 0.32% among 350,000; in the data active = activation above about 50%
# Anthrax LF inh2: inhibitors of Bacillus anthracis lethal factor protease. P15917. multiplex microsphere protease cleavage assay, LF. inhibition, % at 10 µM. hit rate 0.12% among 360,000
# Target sequence (P15917 whole entry, looked up): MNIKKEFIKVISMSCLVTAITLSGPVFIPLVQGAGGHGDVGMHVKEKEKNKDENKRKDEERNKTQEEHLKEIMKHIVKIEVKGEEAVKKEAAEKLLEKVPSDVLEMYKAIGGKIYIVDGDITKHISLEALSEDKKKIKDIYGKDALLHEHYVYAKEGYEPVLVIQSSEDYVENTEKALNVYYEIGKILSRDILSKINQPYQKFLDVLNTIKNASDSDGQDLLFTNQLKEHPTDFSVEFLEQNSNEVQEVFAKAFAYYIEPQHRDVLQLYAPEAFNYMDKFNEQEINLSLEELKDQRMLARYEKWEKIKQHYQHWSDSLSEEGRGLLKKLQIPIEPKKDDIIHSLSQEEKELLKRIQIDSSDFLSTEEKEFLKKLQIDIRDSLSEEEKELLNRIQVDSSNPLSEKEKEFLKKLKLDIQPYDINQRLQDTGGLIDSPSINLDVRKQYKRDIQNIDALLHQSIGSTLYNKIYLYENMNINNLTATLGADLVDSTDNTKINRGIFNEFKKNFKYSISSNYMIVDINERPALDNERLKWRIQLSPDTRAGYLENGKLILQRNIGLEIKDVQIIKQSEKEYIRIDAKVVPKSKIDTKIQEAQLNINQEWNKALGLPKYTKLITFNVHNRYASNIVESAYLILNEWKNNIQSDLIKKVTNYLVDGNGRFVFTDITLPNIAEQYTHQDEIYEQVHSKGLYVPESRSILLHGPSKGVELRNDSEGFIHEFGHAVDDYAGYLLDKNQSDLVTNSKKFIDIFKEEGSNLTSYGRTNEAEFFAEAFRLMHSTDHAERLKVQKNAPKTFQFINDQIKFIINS
# BoNT-A LC inh2: blocks Botulinum neurotoxin A light chain protease; inhibition, % at 10 µM; multiplex microsphere protease substrate cleavage, flow cytometry; AID 588499; hit rate 0.17% among 360,000
# Numbers stand for hits; n = inactive; u = inconclusive; x = no result shown. Compounds with a hit are over-represented: about 3.7% of the library has one in this group of screens. Cut-off read from the data, not from the text of the source, unless noted: active = inhibition above about 30%; inconclusive = no clear call, values can overlap the other calls; inactive = below that.
SMILES,BoNT-F LC inh,Bead autofluor,MazEF act,Anthrax LF inh2,BoNT-A LC inh2
Cc1ccc(S(=O)(=O)N2C(=O)CCC2C(=O)N2CCN(C)CC2)cc1 (stereo not given),n,22032,n,n,n
COC(=O)[C@H](CCSC)NC(=O)Nc1ccc(C)c(C)c1,n,21760,n,n,n
O=C(NC12CC3CC(CC(C3)C1)C2)c1cncc(O)c1,n,20010,n,n,n
O=C(c1ccccc1)c1cc2ccc(O)cc2oc1=O,n,20651,n,n,n
O=C(CN1C(=O)NC2(CCc3ccccc32)C1=O)Nc1ccc(N2CCOCC2)cc1 (stereo not given),n,16378,n,n,n
CN1CCN(S(=O)(=O)c2cccc(C(=O)Oc3ccccc3Cl)c2)CC1,n,n,n,n,n
O=C(Nc1ccccc1)N1CCSc2ccccc21,n,n,n,n,n
Nc1nc(SCC(=O)O)[nH]c(=O)c1NC(=O)c1ccco1,n,n,n,n,n
CSC(=S)NCc1cccnc1,n,n,n,n,n
CCCCN1CCC(C#N)(Nc2ccccc2)CC1,n,24452,n,n,n
CCOC(=O)C1=C(C)NC(=O)C(C#N)C1c1ccco1 (stereo not given),n,18722,n,n,u
Cc1ccc(S(=O)(=O)NCc2ccc(N3CCN(C(=O)OC(C)(C)C)CC3)cc2)cc1,n,n,n,n,n
O=C(OCn1ncc(Cl)c(Cl)c1=O)c1cccc(C(F)(F)F)c1,n,22357,n,n,n
O=C(Cc1ccccc1)NCC(=O)N1CCCCCC1,n,22214,n,n,n
CN1C(=O)C2(Nc3ccccc3-c3nc4ccccc4n32)c2ccccc21 (stereo not given),n,23406,n,n,n
Cn1cccc1CNCc1ccccc1Cl,n,18677,n,n,n
CCC(CC)NC(=O)COC(=O)c1ccc(OCC(=O)Nc2ccccc2OC)c(OC)c1,n,21089,n,n,u
COc1ccc(C(=O)c2cnc(C(C)C)n2C)cc1,n,n,n,n,n
CC(=O)Nc1ccc(NC(=O)c2cc(=O)c3ccccc3o2)cc1,n,n,n,n,n
O=C(NCCc1ccccc1F)C1CC(=O)N(c2cccc(C(F)(F)F)c2)C1 (stereo not given),n,n,n,n,n
Cc1cc(/C=N/n2cnnc2)c(C)n1-c1ccc(OCc2ccccc2F)cc1,n,n,n,n,n
Cc1cc(NC(=O)c2cccnc2)ccc1NC(=O)c1ccco1,n,22536,n,n,n
Cc1nn(C)c(=O)n1-c1ccccc1,n,n,n,n,n
CCCCN1C(=O)C(O)=C(C(C)=O)C1c1ccccc1 (stereo not given),n,n,n,n,n
CCN(CC)CCC(O)(c1ccccc1)C1CCCCC1 (stereo not given),u,60438,n,n,n
SMILES,BoNT-F LC inh,Bead autofluor,MazEF act,Anthrax LF inh2,BoNT-A LC inh2
CC(=O)Nc1ccc(OCC(O)CNC2CCCC2)cc1 (stereo not given),n,23804,n,n,u
CC1CC(=O)N(CC(=O)Nc2ccc3c(c2)OCO3)c2ccccc2S1 (stereo not given),n,17388,n,n,n
O=C1c2ccccc2C(=Nc2ccccc2)C1c1cccc(Br)c1 (stereo not given),n,21729,n,n,n
CCOc1ccc(NC(=O)c2ccc(S(=O)(=O)N(C)C)cc2)cc1,n,n,n,n,n
CC(=O)Nc1ccc(C(=O)CSc2nc3ccccc3n2CC(=O)N2CCCC2)cc1,n,16357,n,n,n
CC(C)Cn1c(CCC(N)=O)nnc1SC(C)C(=O)Nc1ccc2c(c1)OCO2 (stereo not given),x,x,n,x,x
O=C(N/C=C/n1cnc2cc(C(F)(F)F)ccc21)c1ccccc1,n,n,n,n,n
COc1ccc(CN2CCCC(C(=O)N3CCCCC3)C2)c(OC)c1 (stereo not given),n,n,n,n,n
CC1CCN(c2ccc(NC(=O)c3ccc(Br)o3)cc2)CC1,n,n,n,n,n
COc1ccc(/C=C/C(=O)OC(C)CN2CCOCC2)cc1 (stereo not given),n,17262,n,n,n
CCOc1cc(C2C(C(=O)N3CCCCC3)=C(C)NC3=C2C(=O)CCC3)cc(Br)c1O (stereo not given),n,24537,n,n,n
CCOC(=O)C1=C(C)NC(=S)NC1c1ccc(OCC(=O)N2CCCCCC2)cc1 (stereo not given),n,n,n,n,n
COc1cccc(CNn2cnnc2)c1OCc1ccc(F)cc1,n,n,n,n,n
CC1(C)CC(=O)C2=C(C1)NCN(Cc1ccccc1)C2,n,16534,n,n,n
COc1ccc(CN2CCNC(=O)C2CC(=O)N2CCCO2)c(OC)c1 (stereo not given),n,n,n,n,n
CC(C)CC1C(=O)N(Cc2cn(CCC3OCCO3)nn2)CCS(=O)(=O)N1Cc1ccc(-c2ccncc2)cc1 (stereo not given),n,n,n,n,n
Cn1c(NC(=O)c2ccccc2)c(-c2ccccn2)c(=O)c2ccccc21,n,20450,n,n,n
CCCN(CC(=O)Nc1ccccc1C)C(=O)c1cnc(C)cn1,n,n,n,n,n
CC1CCCN(Cc2c(O)ccc3c(=O)c(-c4nc5ccccc5s4)c(N)oc23)C1 (stereo not given),n,25322,n,n,u
O=C(COC(=O)c1ccc(S(=O)(=O)N2CCCC2)cc1)NCc1cccs1,n,n,n,n,n
CCOC(=O)C1=C(C)N=C2SC(C(=O)OC)=CC(=O)N2C1c1cccc(OC)c1 (stereo not given),n,19879,n,n,n
Cc1nc(CC(=O)N2CCN(c3cccc(C)c3C)CC2)cs1,n,20386,n,n,n
c1ccc(Cc2nnc3sc(Nc4ccccc4)nn23)cc1,n,16579,n,n,u
CC1(C)C(C=C(Cl)Cl)C1C(=O)N1CCN(c2ccccc2)CC1 (stereo not given),n,22705,n,n,n
COC(=O)[C@@]1(C)[C@H]2C(=O)N(Cc3ccccc3)C(=O)[C@H]2[C@H]2CN(C)C(=NC3CCCCC3)N21,n,n,n,n,n
SMILES,BoNT-F LC inh,Bead autofluor,MazEF act,Anthrax LF inh2,BoNT-A LC inh2
COc1cc(Oc2ccccc2)nc(N)n1,n,n,n,n,n
O=C(CSc1nnc2scc(-c3ccccc3)n12)NCc1ccco1,n,n,n,n,n
Cc1cc(C)n(CCCNC(=O)CCNS(=O)(=O)c2ccccc2C(F)(F)F)n1,n,n,n,n,n
O=C(OCCNc1ccc(C(F)(F)F)cc1[N+](=O)[O-])c1cc2ccccc2oc1=O,n,n,251,n,n
CCOC(=O)N1CCN(C(=O)C2CCN(S(=O)(=O)c3c(C)cc(C)cc3C)CC2)CC1,n,16613,n,n,n
Cc1ccc(C(=O)Oc2oc(-c3ccccc3)nc2C=Nc2ccc(N(C)C)cc2)cc1,n,n,870,n,n
O=S(=O)(c1ccc(Cl)s1)N1CCN(Cc2ccccc2)CC1,n,n,n,n,n
N#Cc1ccsc1NC(=O)CSc1ncn[nH]1,n,22762,n,n,n
CCOC(=O)C1CCCN(C/C=C/c2ccccc2[N+](=O)[O-])C1 (stereo not given),n,16661,n,n,n
Cc1cc(NC(=O)CSCC(=O)OCC(=O)c2ccc(Br)cc2)no1,n,n,n,n,n
Cc1nn(CC(=O)N(C)C)c(=O)c2ccccc12,n,22253,n,n,n
O=C(NCCc1ccccc1)c1ccc(Cl)cc1[N+](=O)[O-],n,n,n,n,n
CCOC(=O)C1=C(c2ccccc2)NC(=O)NC1c1ccc(OC)cc1OC (stereo not given),n,n,n,n,n
C[C@H](N)c1nnc(SCC(=O)N(C)C)o1,n,20911,n,n,n
CCCCCCn1c(=O)[nH]c2nc3cc(N)ccc3nc2c1=O,x,x,364,x,x

# Assay outcomes (PubChem BioAssay)
